Compound activity deposited in PubChem by National Center for Advancing Translational Sciences (NCATS).
Sampled rows, rich in hits. Any-hit rate of the full collection: about 19%.
IL1B secr inh: blocks inflammasome-driven IL-1 beta release; THP-1 LPS/ATP IL-1B secretion, AlphaLISA, 16 h; hits give low values; activity change, % at 57.5 µM; actives 4.7% (n = 360,000); AID 743279; in the data active means activity change below about -50%; inconclusive means mostly about -30% to -49%
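THP-1 cells pretreated 1 hr with compounds (up to 57.5 uM final), then stimulated with LPS (250 ng/mL final) plus ATP (1.25 mM final); secreted IL-1B measured by AlphaLISA after 16 hr, decreased signal indicating inhibition.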
TDP1 cell CPT: DT40-hTDP1 cell growth loss with CPT; AID 686979; chicken DT40 Tdp1-/-;hTDP1 cells + 20 nM CPT, ATP luminescence, 48 h; actives 12% (n = 420,000); Potency, µM (top dose mostly 46.2 µM), for the others: at the highest dose activity change, negative = growth inhibition, hits mostly inhibitors; further: potency means the concentration at half of the fitted maximal effect; nearly all actives have a fitted effect of over 55% in size
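Cell growth measured by CellTiter-Glo luminescence after a minimum 48 h, 37 C compound exposure with 20 nM CPT in Tdp1-knockout DT40 cells stably expressing hTDP1, seeded 400/well; qHTS titration format.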
ELG1 DNA repair: inhibitors of ELG1-dependent DNA repair in HEK293T cells. HEK293T ELG1-luciferase reporter, luminescence, 16 h; DNA damage induced by 5-fluorouridine. Potency, µM (titrated, usually from 46.1 µM), inactives show top-dose activity change, negative = inhibition, most hits filed as inhibitors. actives 2.3% (n = 330,000). AID 504467; further: potency means the concentration at half of the fitted maximal effect; nearly all actives have a fitted effect of over 55% in size
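DMSO vehicle served as the neutral condition. Each well held 2,000 cells given 5-fluorouridine plus compound; after 16 hr at 37 °C/5% CO2, ONE-Glo was added and luciferase measured 30 min later.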
HT1080 IDH1KD tx: toxicity to HT-1080 IDH1 knockdown cells (counter line) | actives 2% (n = 360,000) | HT-1080 IDH1 knockdown viability, ATP luminescence, 48 h | Potency, µM (titrated, usually from 46.1 µM), without a hit: at the highest dose activity, negative = toxicity, hits mostly cytotoxic;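 further: potency means the concentration at half of the fitted maximal effect; 0% = DMSO wells and -100% = cell-free medium wells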
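Assay cells: HT-1080 with IDH1 knockdown, 750 per well, RPMI/5% FBS. Exposure: 48 h at 37 °C following 2 h pre-incubation. Read: CellTiter-Glo luminescence; fitted concentration-response, curve class assigned.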
HT1080-NT tox: kills 2HG-producing HT-1080-NT fibrosarcoma cells; HT-1080-NT fibrosarcoma viability, CellTiter-Glo ATP luminescence, 48 h; Potency, µM (highest dose often 46.1 µM), without a hit: at the top dose activity, negative = less viability, usual class: cytotoxic; actives 1.6% (n = 360,000); AID 686970;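 further: NT is the 2HG producing partner of a matched IDH1 knockdown line; potency means the concentration at half of the fitted maximal effect; 0% = DMSO-treated cells and -100% = media-only wells without cells; nearly all actives have a fitted effect of over 55% in size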
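A 48-hour cytotoxicity screen used HT-1080-NT cells plated 2 hours before compound delivery. ATP-based CellTiter-Glo luminescence measured viability, normalized to DMSO and no-cell controls.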
DT40 TDP1 no CPT: qHTS for Inhibitors of human tyrosyl-DNA phosphodiesterase 1 (TDP1): qHTS in cells in absence of CPT; DT40 Tdp1-/- hTDP1 cells, no CPT, ATP luminescence, 48 h; Potency, µM (titrated, usually from 46.2 µM), inactives show at the highest dose activity change, negative = growth inhibition, actives largely listed as inhibitors; actives 15% (n = 420,000); AID 686978, 2013; further: potency means the concentration at half of the fitted maximal effect; nearly all actives have a fitted effect of over 55% in size
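No-CPT arm: Tdp1-/-;hTDP1 DT40 cells (400/well) plus compounds, incubated ≥48 hr at 37 °C. Readout CellTiter-Glo luminescence.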
* marks the source's active call; other numbers are inactive results; ? = inconclusive; / = no result shown; [ ] = remark or other dose. Unless noted, the call rests on the fitted dose curve; in most records, active means well fitted curve in the direction sought with a large enough effect; inconclusive means small, poorly fitted or top-dose-only effect, or another doubt; inactive means no such curve, though single readings can be large; an effect the other way counts as inactive or inconclusive. Unless noted, on the % scale 0 is the no-effect control and ±100 the full control effect.

SMILES | IL1B secr inh | TDP1 cell CPT | ELG1 DNA repair | HT1080 IDH1KD tx | HT1080-NT tox | DT40 TDP1 no CPT
Cc1ccc(-c2nnn(CC(=O)N(Cc3cccs3)C(C(=O)NC3CCCC3)c3ccncc3)n2)cc1 (stereo not drawn) | -16 | ? | ? | ? | 16µM* | -16%
O=C(C[C@H]1C[C@H](C(=O)N2CCOCC2)[C@@]2(CCC3CCCC3)c3[nH]c4cc(-c5ccco5)ccc4c3CCN2C1=O)NCCCn1ccnc1 | ? | ? | 8% | 16µM* | ? | ?
CNC(=O)COc1ccc(Nc2nnc(-c3ccc(C)c(S(N)(=O)=O)c3)c3ccccc23)cc1 | 75 | 12% | ? | 12% | 13% | -2%
COc1ccccc1C1=NOC(COc2ccc3c(C)cc(=O)oc3c2)C1 (stereo not drawn) | 14 | 0.82µM* | -11% | 0.73µM* | 0.92µM* | 0.82µM*
O=S1(=O)CC(N2CCN(CCO)CC2)CN1Cc1cn(Cc2cccc(C(F)(F)F)c2)nn1 (stereo not drawn) | 23 | -15% | / | 10% | 17% | -3%
COc1ccc(/C=C/C(=O)c2sc(-c3ccccc3)nc2C)cc1 | ? | -12% | 14% | 2% | 0% | ?
Cc1ccc(S(=O)(=O)N2CCN(c3nc(-n4ccnc4)nc4ccccc34)CC2)cc1 | / | -17% | / | 19% | 14% | -17%
O=[N+]([O-])c1c(Nc2cccc(O)c2)cc(Cl)c2nonc12 | -96* | 1.8µM* | -29% | 8.2µM* | 5.2µM* | 1.8µM*
CCCCCC(=O)N1C[C@H](n2cc(C3CC3)nn2)[C@@H](O)C[C@@H]1c1ccc(OC)cc1 | -2 | 5% | / | -6% | -10% | -10%
Cc1nncn1-c1ccc(C(=O)Nc2cc(F)ccc2F)cc1 | / | 3% | / | / | / | -28%
CC(OC(=O)Cn1cnc2c1c(=O)n(C)c(=O)n2C)C(=O)N(C)c1ccccc1 (stereo not drawn) | 47 | ? | -18% | -1% | -6% | -29%
Cc1ccc(C(=O)NC(Cc2cccc(F)c2)C(=O)O)cc1 (stereo not drawn) | 14 | 7% | ? | -1% | -3% | -3%
O=C(CCCc1nc(-c2ccccc2)no1)Nc1cccnc1 | 98 | ? | ? | -12% | 2% | ?
COCOCCn1cc(CN2CCS(=O)(=O)N(Cc3ccc(-c4cccc(CO)c4)cc3)C(C)C2=O)nn1 (stereo not drawn) | 2 | 1% | / | 11% | 6% | -15%
O=C1Nc2ccccc2N=C(c2ccc3c(c2)OCO3)C1N(C(=O)c1ccc2ccccc2c1)C1CC1 (stereo not drawn) | ? | 16µM* | / | ? | ? | 21µM*
CCn1c(/N=C/c2ccccc2O)nc2ccccc21 | 7 | 20% | -6% | -4% | -1% | 7%
Cn1c(CN2CCCCC2)nc2cc(NC(=O)c3ccccc3Cl)ccc21 | 14 | 16µM* | ? | ? | -18% | 23µM*
Clc1ccc(-n2c(SC/C=C/c3ccccc3)nnc2-c2cccnc2)cc1 | ? | 23µM* | ? | ? | ? | ?
Nc1ccccc1N1CCN(C(=O)c2ccccc2)CC1 | -3 | -21% | -15% | 12% | 15% | -7%
CCCCNc1nc2c(-c3cccc(Br)c3)nnn2c2ccccc12 | / | 1% | / | / | / | -20%
Cc1cccc(C)c1NC(=O)C(c1ccc(C(F)(F)F)cc1)n1c(=O)c(-c2cc3ccccc3[nH]2)nc2ccccc21 (stereo not drawn) | 90 | ? | / | 21µM* | ? | ?
OCCC1CN(CC2CC2)CCN1Cc1ccc(F)c(F)c1 (stereo not drawn) | 5 | 10% | -3% | 2% | 6% | -17%
COc1cc(CN2CCN(Cc3cccc(OC)c3OC)CC2)cc(OC)c1 | 18 | 3% | 13% | 8% | 6% | -5%
Cc1c(C(=O)Nc2cccc(C(F)(F)F)c2)oc2ccc(S(=O)(=O)N3CCC4(CC3)OCCO4)cc12 | / | 15µM* | / | / | / | 9.2µM*
CCN(CC)CC(C)CNC(=O)c1cc(-c2ccc(Br)s2)nc2ccccc12 (stereo not drawn) | / | 8.2µM* | / | / | / | 9.2µM*
SMILES | IL1B secr inh | TDP1 cell CPT | ELG1 DNA repair | HT1080 IDH1KD tx | HT1080-NT tox | DT40 TDP1 no CPT
CCOc1cccc(N(C(=O)Cc2cccs2)C(C(=O)NC2CCCCC2)c2cccn2C)c1 (stereo not drawn) | -1 | 16µM* | ? | ? | -19% | 16µM*
Cc1ccc(C)c(N2CCN(C(=O)Cn3c(C)c4cnn(-c5ccccc5)c(=O)c4c3C)CC2)c1 | / | 5.2µM* | / | / | / | 2.9µM*
Cc1cccc(S(=O)(=O)Nc2ccc(-n3c(C)nc4ccccc4c3=O)cc2)c1 | -14 | ? | -15% | 4% | 4% | 23µM*
COc1cc(C2c3cc4c(cc3OC(NCCc3ccccc3)C2C)OCO4)cc(OC)c1OC (stereo not drawn) | 41 | 1µM* | / | 1µM* | 1µM* | 0.82µM*
CCCCN(C)C(=O)c1ccc2c(c1)NC(=O)C(CC(C)C)N2 (stereo not drawn) | / | -4% | / | / | / | -17%
CC(C)=CCc1c(O)c(CC=C(C)C)c2c(c1O)C(=O)CC(c1ccc(O)cc1)O2 (stereo not drawn) | 29 | ? | 12% | ? | ? | 18µM*
CCn1c(C(=O)NCc2ccccc2C)cc2oc3ccccc3c21 | / | 2% | / | / | / | ?
COC(=O)c1cc(=O)n(CCc2ccc(OC)cc2)c(=Nc2ccc(F)c(Cl)c2)s1 | / | ? | ? | ? | 21µM* | ?
COc1ccc([C@H]2CC(=O)C=C(c3cccc(C(F)(F)F)c3)C2)cc1 | ? | ? | ? | 4% | -7% | -21%
CC(NC(=O)c1ccc([N+](=O)[O-])cc1[N+](=O)[O-])c1ccc(-c2ccccc2)cc1 (stereo not drawn) | -1 | 13µM* | -10% | -22% | -9% | 13µM*
CN(Cc1cccs1)c1nc(-c2cccnc2)nc2ccccc12 | -92* | 23µM* | ? | -3% | -5% | ?
C=CC(C)(C)c1c2c(c(O)c3c(=O)c4ccc(O)c(O)c4oc13)C=CC(C)(C)O2 | / | 3%[9.04 µM] | / | / | / | -23%[9.04 µM]
COc1cccc(Cn2c(C(C)n3c(-c4cnccn4)nc4ccccc43)nc3ccccc32)c1 (stereo not drawn) | ? | ? | / | 15µM* | ? | 21µM*
O=C(Nc1ccc(Oc2ccc(NC(=O)c3ccco3)c(NC(=O)c3ccco3)c2)cc1)c1ccco1 | / | ? | 16µM* | 17% | -7% | ?
Cc1ccc(N2CC(O)=C(c3nc4ccccc4c(=O)[nH]3)C2=N)cc1C | -9 | ? | 6% | ? | ? | ?
S=C(Nc1ccc(Cl)cc1Cl)Nc1ccccc1Oc1ccccc1 | -17 | -23% | -4% | -7% | -10% | ?
CCC(=O)Nc1cccc(NC(=S)NC(=O)c2ccc(Cl)cc2)c1 | 11 | 18µM* | ? | -3% | -8% | 15µM*
COc1ccc(Cl)cc1NC(=O)CSc1cn(CC(=O)N2CCCCC2)c2ccccc12 | / | 21µM* | / | / | / | 21µM*
